Each structure is given as a SMILES string. Calls of active or inactive are those of the source.

The nature of test [1]: optical density shifts of acrAB sulA E. coli – strain DRC41, OD650, 48 h, E. coli filamentation inducer project, primary screen (AID 1152).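 Note: E. coli MC1000 strain DRC41 lacking acrAB efflux pump and sulA.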 Conditions: higher = more signal, called active from +8 up or from −8 down.
Test [2] in a line: probe aLefty1 binding on compound microarray – biochemical, small-molecule microarray, 635/667 nm fluorescence, primary screen (AID 1153).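 Note: score merges spot fluorescence with signal-to-noise ratio from the scanned slide images.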 Conditions: higher = more signal.
Test [3] can be described thus: plasmodial surface anion channel blockers, osmotic lysis – cell-based, P. falciparum Indochina, OD700, 1 h, primary screen (AID 1154). The note with it: P. falciparum Indochina infected RBC osmotic lysis, higher = more signal, called active from +8 up or from −8 down.
Test [4] in a line: plasmodial surface anion channel blockers, osmotic lysis – cell-based, P. falciparum Indochina, OD700, 2 h, primary screen (AID 1155).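 Note: lysis reports solute entry through the parasite surface anion channel PSAC.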 Conditions: P. falciparum Indochina infected erythrocytes, higher = more signal, called active from +8 up or from −8 down.
Test [5] is described as follows: changes in parasitized red cell lysis, either direction – P. falciparum Indochina, OD700, 3 h, PSAC antagonist project, primary screen (AID 1156). Conditions: P. falciparum-infected erythrocytes, osmotic lysis, higher = more signal, called active from +8 up or from −8 down.
Test [6] in a line: plasmodial surface anion channel blockers, osmotic lysis – cell-based, P. falciparum Indochina, OD700, 18 h, primary screen (AID 1157). Conditions: P. falciparum Indochina infected erythrocytes, osmotic lysis OD700, 18 h; higher = more signal, called active from +8 up or from −8 down.
Test [7] is described as follows: S6 kinase pathway phospho-S6 level changes – cell-based, A549, cytoblot, luminescence, serum-stimulated, primary screen (AID 1158).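 Note: serum-stimulated A549 lung adenocarcinoma cells; signal is phosphorylated S6 detected by cytoblot immunostaining with HRP secondary.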 The note with it: 5 h, higher = more signal.
In test [8] the target is NADPH oxidase 2 (Homo sapiens) (UniProt P04839). Put plainly: compounds shifting NOX2 Amplex Red fluorescence – cell-based, HEK293-NOX2, PMA-stimulated, NOX inhibitor project, primary screen (AID 1159). Note: test concentration not given here. Conditions: 45 min, higher = more signal, called active from +8 up or from −8 down.
NADPH oxidase 2 (Homo sapiens), sequence (P04839 whole entry, looked up): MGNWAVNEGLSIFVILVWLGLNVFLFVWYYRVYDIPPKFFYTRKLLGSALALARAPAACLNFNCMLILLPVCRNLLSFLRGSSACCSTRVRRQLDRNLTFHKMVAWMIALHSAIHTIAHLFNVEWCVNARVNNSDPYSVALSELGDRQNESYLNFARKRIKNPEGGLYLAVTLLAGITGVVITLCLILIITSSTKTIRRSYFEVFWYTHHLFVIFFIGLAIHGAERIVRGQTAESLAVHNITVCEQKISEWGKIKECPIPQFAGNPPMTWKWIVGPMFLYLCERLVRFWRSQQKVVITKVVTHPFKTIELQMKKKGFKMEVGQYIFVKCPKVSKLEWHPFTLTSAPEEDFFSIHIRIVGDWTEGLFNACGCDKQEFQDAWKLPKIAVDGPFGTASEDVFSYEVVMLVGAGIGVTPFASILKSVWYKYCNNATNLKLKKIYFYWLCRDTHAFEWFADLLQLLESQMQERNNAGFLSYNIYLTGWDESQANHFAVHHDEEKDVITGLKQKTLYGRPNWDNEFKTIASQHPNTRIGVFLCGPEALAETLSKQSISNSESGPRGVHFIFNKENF
The target in test [9] is NADPH oxidase 4 (Homo sapiens) (UniProt Q9NPH5). Kind of test: compounds shifting NOX4 Amplex Red fluorescence – cell-based, HEK293-NOX4, tetracycline-induced, NOX inhibitor project, primary screen (AID 1160). The note with it: HEK293-NOX4, Amplex Red H2O2 fluorescence, 45 min; higher = more signal, called active from +8 up or from −8 down.
NADPH oxidase 4 (Homo sapiens), sequence (Q9NPH5 whole entry, looked up): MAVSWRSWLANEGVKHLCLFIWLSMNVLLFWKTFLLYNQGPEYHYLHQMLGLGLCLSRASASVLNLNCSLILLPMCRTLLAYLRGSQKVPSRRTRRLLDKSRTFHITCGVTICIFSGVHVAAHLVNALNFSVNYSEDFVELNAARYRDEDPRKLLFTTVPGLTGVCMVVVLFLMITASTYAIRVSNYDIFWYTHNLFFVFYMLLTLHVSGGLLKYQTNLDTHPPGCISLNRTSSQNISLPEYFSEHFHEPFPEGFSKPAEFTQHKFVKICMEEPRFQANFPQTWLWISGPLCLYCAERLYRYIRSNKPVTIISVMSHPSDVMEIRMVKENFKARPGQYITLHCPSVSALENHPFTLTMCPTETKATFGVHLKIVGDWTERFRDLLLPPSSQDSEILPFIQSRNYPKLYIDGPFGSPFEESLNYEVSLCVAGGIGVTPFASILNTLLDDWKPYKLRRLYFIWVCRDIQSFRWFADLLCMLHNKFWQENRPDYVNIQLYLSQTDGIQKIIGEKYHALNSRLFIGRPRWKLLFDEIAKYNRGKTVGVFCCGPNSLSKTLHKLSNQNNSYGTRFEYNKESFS
Test [10] deals with NADPH oxidase 5 (Homo sapiens) (UniProt Q96PH1). Put plainly: compounds shifting NOX5 Amplex Red fluorescence – cell-based, HEK293-NOX5, NOX inhibitor project, primary screen (AID 1161). Conditions: HEK293-NOX5, ionomycin, 45 min, higher = more signal.
NADPH oxidase 5 (Homo sapiens), sequence (Q96PH1 whole entry, looked up): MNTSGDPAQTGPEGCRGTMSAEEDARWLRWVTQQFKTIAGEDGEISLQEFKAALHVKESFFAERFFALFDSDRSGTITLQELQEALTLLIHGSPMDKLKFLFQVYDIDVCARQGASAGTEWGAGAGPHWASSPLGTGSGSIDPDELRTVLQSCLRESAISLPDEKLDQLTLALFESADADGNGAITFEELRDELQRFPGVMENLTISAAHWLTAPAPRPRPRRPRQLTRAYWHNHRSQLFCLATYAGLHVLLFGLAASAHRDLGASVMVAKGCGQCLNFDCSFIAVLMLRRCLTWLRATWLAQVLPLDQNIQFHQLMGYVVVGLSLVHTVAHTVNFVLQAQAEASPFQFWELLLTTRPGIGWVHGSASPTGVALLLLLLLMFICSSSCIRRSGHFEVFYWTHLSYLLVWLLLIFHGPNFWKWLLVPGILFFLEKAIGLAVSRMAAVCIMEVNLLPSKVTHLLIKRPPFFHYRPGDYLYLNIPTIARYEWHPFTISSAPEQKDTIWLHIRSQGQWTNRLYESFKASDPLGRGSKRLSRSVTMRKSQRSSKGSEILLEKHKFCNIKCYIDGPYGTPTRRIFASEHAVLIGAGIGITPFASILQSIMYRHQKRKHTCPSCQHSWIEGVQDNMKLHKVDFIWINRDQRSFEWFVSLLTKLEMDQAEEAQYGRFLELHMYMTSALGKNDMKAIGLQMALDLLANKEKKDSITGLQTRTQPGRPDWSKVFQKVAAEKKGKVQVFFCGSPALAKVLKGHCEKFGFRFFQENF
Test [11] is described as follows: compound effects on lung adenocarcinoma cell viability – A549, calcein-AM fluorescence, 48 h, basal, profiling panel (AID 1162). Note: test concentration not given here. Conditions: higher = more signal.
Test [12] in a line: compound effects on differentiated 3T3-L1 adipocyte viability – cell-based, 3T3-L1 adipocytes, calcein-AM fluorescence, 48 h, basal, profiling panel (AID 1163). Note: test concentration not given here. The note with it: 3T3-L1 adipocytes viability, higher = more signal.
Test [13] can be described thus: compound effects on hepatocellular carcinoma cell viability – HepG2, calcein-AM fluorescence, 48 h, basal, profiling panel (AID 1164). Note: test concentration not given here. The note with it: higher = more signal.
Test [14] can be described thus: compound effects on multiple myeloma cell viability – MM1S, calcein-AM fluorescence, 48 h, basal, profiling panel (AID 1165). Note: test concentration not given here. Conditions: higher = more signal.
Test [15] in a line: calcein-AM signal in unstimulated myeloma cells – cell-based, calcein-AM fluorescence, 48 h, PK04 Diversity Set, profiling panel (AID 1166).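 Note: cells grown under basal conditions without added stimulus; test concentration not given here.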 The note with it: RPMI8226 myeloma viability, higher = more signal.
The nature of test [16]: JC-1 mitochondrial signal, unstimulated HepG2 cells – cell-based, JC-1 fluorescence, 24 h, 100 nL compound, profiling panel (AID 1167). Note: test concentration not given here. The note with it: HepG2 mitochondrial potential, higher = more signal.
Test [17] in a line: JC-1 mitochondrial signal, unstimulated adipocytes – cell-based, JC-1 fluorescence, 3T3-L1 adipocytes, 24 h, 100 nL compound, profiling panel (AID 1168). Note: test concentration not given here. Conditions: JC-1 mitochondrial fluorescence, higher = more signal, called active from +8 up or from −8 down.
Test [18] in a line: JC-1 mitochondrial signal, unstimulated myeloma cells – cell-based, JC-1 fluorescence, RPMI8226, 24 h, 100 nL compound, profiling panel (AID 1169). Note: test concentration not given here. Conditions: JC-1 mitochondrial potential fluorescence, higher = more signal.
A short description of test [19]: JC-1 mitochondrial signal, unstimulated MM1S myeloma – cell-based, JC-1 fluorescence, 24 h, 100 nL compound, profiling panel (AID 1170). Note: test concentration not given here. Conditions: MM1S mitochondrial potential, higher = more signal.
The nature of test [20]: resazurin metabolic signal in A549 cells – cell-based, resazurin fluorescence, 24 h, PK04 Diversity Set, profiling panel (AID 1171). Note: test concentration not given here. Conditions: A549 viability, higher = more signal, called active from +8 up or from −8 down. Background: Alamar Blue is a resazurin reagent that responds to reducing activity.

For `COCCOC(=O)N1C(=O)[C@@]2(c3cc(C#CCNC(N)=O)ccc31)[C@H](c1ccc(OCCO)cc1)N1[C@H](c3ccccc3)[C@H](c3ccccc3)OC(=O)[C@H]1[C@@H]2C(=O)NC[C@H](O)c1ccccc1`, the z-score in test [1] is 0.402 (inactive); in [3], 1.65 (inactive); in [4], 1.1 (inactive); in test [5], 0.624 (inactive); in [6], 0.457 (inactive); in [7], -0.144. Moreover, the z-score was 2.22 (inactive) in test [8]; 1.06 (inactive) in [9]; -0.137 in test [10]; -1.31 in test [11]; 0.494 in test [12]; -0.542 in test [13]. For the same compound, the z-score in [14] was -0.193; in [15], -0.158; in test [16] it was -1.49; in test [17] it was 0.17 (inactive); in [18] it was 0.235; in test [19] it was -0.391. Besides, in test [20], the z-score was 0.32 (inactive). Also, in [2], the composite z-score worked out at 0.119.
As for `COC(=O)C1N=C(c2ccc(OCCCO)cc2)N(c2ccccc2)O1` (stereo not given), the z-score in test [1] was 0.336 (inactive); in [3], 24.9 (active); in test [4] it was 7.38 (inactive); in [5], 1.02 (inactive); in test [6], 1.04 (inactive); in test [7], 0.417. Further, the z-score in [8] is 0.943 (inactive); in test [9], 0.392 (inactive); in [10], -0.0493; in test [11], 0.893; in [12], 1.16; in [13], 0.634. In addition, the z-score in test [14] is -0.943; in [15] it was 0.5; in [16], 0.684; in test [17] it was -0.407 (inactive); in test [18], -0.44; in test [19] it was 0.042. In addition, in [20], the z-score was 0.953 (inactive). Besides, in [2], the composite z-score amounted to 0.103.
Turning to `COc1ccc([Si](C)(C)[C@H]2[C@H](CC(=O)N3Cc4ccccc4C[C@H]3CO)O[C@@]3(C(=O)N(Cc4ccc(N5C(=O)c6cccc7cccc5c67)cc4)c4ccccc43)[C@@H]2C)cc1`, the z-score in [1] was 0.315 (inactive); in test [3] it was 4.25 (inactive); in test [4], 1.36 (inactive); in test [5], 1.67 (inactive); in [6], 1.09 (inactive); in [7], 0.412. Further, the z-score in test [8] is -0.327 (inactive); in test [9] it was 0.252 (inactive); in test [10] it was -1.66; in test [11], -0.0678; in [12], 0.314; in [13] it was 0.898. The z-score is -0.769 in test [14]; -0.874 in test [15]; 2.5 in test [16]; -0.178 (inactive) in [17]; -1.22 in test [18]; -0.862 in [19]. Besides, the z-score in test [20] was 0.0918 (inactive). For the same compound, the composite z-score in test [2] stood at 0.0771.
Regarding `COc1ccc([Si](C)(C)[C@H]2[C@H](CCO)O[C@@]3(C(=O)N(Cc4ccc(N5C(=O)c6ccccc6Oc6ccccc65)cc4)c4ccccc43)[C@@H]2C)cc1`, the z-score in test [1] is 0.157 (inactive); in test [3], 4.29 (inactive); in test [4] it was 2.83 (inactive); in [5] it was -1.44 (inactive); in test [6] it was 1.38 (inactive); in [7] it was 0.211. Besides, the z-score in test [8] is -0.681 (inactive); in [9], 2.36 (inactive); in test [10] it was 1.9; in [11] it was -0.573; in test [12] it was 0.56; in [13], -2.71. Further, the z-score was -2.79 in test [14]; -4.04 in [15]; 0.0142 in [16]; 0.821 (inactive) in [17]; -1.01 in [18]; -2.04 in test [19]. The z-score in test [20] was -2.45 (inactive). In test [2], this compound had a composite z-score of 0.0211.
Take `CN(C)CCCNC(=O)[C@@H]1c2ccccc2C(=O)N(C2CCCCC2)[C@H]1c1ccc(CO)cc1`: the z-score was 0.196 (inactive) in [1]; 1.1 (inactive) in test [3]; -0.541 (inactive) in [4]; 1.67 (inactive) in test [5]; 0.253 (inactive) in test [6]; 0.189 in [7]. Also, the z-score in test [8] was 0.2 (inactive); in test [9], 0.197 (inactive); in test [10], -0.301; in test [11] it was 0.634; in [12], -0.318; in [13], 0.821. The z-score is -0.592 in test [14]; -0.514 in test [15]; 2.43 in test [16]; 0.626 (inactive) in test [17]; 0.363 in test [18]; -0.243 in [19]. Besides, the z-score in test [20] is 0.887 (inactive). In [2], this compound showed a composite z-score of 0.2.

The record behind these values is PubChem BioAssay.
